Experimental data from the supplement of paper PMC11732987, “Enantioselective OTUD7B fragment discovery through chemoproteomics screening and high-throughput optimisation” (Communications Chemistry, 2025).

What was measured:
Assay in all cases: log2 ratio of Biotin-Ahx-Ub-VS probe labelling (fragment/DMSO); higher = less target engagement (more negative = stronger competition), active = hit call of the paper (q ≤ 0.05, log2 ratio ≤ -1)
Conditions in all cases: compound concentration: 200 uM; treatment time: 3 h
USP34 = USP34 (UniProt Q70CQ2)
USP34, sequence (Q70CQ2 whole entry, the tested form may be a part): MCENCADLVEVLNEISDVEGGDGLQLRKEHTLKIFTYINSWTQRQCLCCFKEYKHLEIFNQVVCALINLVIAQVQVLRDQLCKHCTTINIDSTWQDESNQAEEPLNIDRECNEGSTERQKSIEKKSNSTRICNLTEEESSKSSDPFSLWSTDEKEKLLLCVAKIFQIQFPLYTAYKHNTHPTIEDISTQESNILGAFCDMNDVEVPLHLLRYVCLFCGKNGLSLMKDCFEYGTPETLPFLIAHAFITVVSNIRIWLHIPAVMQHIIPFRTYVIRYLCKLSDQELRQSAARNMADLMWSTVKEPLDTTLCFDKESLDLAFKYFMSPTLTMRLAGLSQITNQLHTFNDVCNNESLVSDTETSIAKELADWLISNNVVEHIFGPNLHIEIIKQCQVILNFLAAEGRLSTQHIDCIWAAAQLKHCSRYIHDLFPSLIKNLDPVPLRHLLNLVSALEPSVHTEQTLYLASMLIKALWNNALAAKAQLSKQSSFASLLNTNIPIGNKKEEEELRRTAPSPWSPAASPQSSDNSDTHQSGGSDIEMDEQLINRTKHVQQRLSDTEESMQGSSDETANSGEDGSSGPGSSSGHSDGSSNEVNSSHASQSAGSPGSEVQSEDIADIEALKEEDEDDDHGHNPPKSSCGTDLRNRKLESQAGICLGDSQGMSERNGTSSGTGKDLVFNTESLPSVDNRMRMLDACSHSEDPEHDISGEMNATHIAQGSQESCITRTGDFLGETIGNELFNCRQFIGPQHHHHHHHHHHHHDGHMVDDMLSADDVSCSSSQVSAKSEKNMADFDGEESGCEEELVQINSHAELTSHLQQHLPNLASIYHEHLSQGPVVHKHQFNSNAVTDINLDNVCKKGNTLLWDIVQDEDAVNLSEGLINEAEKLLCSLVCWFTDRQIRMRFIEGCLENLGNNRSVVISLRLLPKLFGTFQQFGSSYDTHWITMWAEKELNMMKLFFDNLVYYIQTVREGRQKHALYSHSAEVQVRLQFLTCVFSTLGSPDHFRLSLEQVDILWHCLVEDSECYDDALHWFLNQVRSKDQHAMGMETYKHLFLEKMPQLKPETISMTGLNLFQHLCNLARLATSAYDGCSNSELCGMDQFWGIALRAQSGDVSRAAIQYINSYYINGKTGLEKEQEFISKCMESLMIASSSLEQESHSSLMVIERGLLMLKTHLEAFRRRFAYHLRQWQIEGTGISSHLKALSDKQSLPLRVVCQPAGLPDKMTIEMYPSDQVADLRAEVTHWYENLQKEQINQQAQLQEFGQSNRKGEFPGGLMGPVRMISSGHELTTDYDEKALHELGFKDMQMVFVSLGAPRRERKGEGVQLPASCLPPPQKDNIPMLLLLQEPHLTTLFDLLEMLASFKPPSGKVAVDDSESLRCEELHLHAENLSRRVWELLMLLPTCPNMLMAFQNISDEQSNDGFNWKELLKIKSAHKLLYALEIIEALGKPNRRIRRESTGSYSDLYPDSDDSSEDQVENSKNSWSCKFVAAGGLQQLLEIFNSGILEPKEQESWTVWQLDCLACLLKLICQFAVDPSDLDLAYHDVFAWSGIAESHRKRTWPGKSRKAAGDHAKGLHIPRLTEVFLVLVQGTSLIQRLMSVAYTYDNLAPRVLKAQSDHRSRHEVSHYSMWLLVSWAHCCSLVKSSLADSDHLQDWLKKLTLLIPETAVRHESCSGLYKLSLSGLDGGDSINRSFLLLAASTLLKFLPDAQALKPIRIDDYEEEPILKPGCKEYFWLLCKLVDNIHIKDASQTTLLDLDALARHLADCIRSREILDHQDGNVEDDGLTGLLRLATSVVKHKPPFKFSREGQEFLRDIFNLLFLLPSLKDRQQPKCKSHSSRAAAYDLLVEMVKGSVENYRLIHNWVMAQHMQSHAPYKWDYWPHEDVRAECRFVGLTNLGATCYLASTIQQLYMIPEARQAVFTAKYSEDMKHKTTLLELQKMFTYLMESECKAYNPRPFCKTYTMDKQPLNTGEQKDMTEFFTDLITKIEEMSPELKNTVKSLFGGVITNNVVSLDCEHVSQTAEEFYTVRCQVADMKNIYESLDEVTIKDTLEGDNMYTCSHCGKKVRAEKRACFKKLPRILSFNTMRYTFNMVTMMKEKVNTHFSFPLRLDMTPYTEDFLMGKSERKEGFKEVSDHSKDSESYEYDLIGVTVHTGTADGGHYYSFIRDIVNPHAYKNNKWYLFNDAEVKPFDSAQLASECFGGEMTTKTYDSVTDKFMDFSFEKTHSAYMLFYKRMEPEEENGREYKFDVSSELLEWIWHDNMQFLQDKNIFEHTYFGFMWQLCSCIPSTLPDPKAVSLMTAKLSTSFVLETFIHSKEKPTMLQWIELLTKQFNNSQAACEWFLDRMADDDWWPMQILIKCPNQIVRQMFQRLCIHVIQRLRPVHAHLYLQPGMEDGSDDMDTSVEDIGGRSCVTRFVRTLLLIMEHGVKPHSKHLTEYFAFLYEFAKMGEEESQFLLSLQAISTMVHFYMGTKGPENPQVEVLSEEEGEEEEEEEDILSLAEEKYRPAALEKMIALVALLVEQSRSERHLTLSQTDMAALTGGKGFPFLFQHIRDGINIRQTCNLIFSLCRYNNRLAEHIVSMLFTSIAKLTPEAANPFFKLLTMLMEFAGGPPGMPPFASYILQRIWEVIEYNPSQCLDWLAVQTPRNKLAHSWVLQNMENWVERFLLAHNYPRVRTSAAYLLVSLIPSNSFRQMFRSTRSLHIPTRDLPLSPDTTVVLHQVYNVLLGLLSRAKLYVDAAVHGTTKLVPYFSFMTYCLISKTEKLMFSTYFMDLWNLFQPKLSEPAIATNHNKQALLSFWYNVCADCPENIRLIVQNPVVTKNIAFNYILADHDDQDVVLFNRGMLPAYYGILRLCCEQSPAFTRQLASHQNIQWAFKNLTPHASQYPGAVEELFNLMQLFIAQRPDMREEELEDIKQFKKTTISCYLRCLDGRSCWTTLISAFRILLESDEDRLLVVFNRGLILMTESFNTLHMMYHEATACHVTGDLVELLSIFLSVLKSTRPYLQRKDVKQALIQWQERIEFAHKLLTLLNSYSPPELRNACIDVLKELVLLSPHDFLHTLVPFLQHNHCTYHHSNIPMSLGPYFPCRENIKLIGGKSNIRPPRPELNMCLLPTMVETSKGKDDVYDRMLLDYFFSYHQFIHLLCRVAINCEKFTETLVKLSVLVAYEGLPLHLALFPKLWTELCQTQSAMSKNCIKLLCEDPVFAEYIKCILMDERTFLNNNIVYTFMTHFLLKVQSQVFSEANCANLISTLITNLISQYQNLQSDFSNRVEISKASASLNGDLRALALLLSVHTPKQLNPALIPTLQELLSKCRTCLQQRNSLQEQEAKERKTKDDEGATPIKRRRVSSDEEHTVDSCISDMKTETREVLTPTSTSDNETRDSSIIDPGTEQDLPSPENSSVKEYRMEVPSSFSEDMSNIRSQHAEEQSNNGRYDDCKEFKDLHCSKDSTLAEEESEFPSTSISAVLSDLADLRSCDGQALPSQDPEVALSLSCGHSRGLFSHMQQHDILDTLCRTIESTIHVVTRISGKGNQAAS
Outline: (§1)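 HEK293T lysate in Tris/CHAPS/IGEPAL buffer with protease inhibitors (495 µg per sample) was given fragment at 200 µM or vehicle for 3 h, in triplicate. It then received Biotin-Ahx-Ub-VS at 0.5 µM final for 1 h. Labelled DUBs were NeutrAvidin-enriched, digested with LysC and trypsin, and run by diaPASEF LC-MS/MS. Values are average log2 fragment/vehicle ratios by unpaired t-test on global-median-normalised Spectronaut quantities of proteins with ≥2 unique peptides.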

USP36 = biological target: T1, USP36 (UniProt Q9P275)
T1 sequence (whole entry): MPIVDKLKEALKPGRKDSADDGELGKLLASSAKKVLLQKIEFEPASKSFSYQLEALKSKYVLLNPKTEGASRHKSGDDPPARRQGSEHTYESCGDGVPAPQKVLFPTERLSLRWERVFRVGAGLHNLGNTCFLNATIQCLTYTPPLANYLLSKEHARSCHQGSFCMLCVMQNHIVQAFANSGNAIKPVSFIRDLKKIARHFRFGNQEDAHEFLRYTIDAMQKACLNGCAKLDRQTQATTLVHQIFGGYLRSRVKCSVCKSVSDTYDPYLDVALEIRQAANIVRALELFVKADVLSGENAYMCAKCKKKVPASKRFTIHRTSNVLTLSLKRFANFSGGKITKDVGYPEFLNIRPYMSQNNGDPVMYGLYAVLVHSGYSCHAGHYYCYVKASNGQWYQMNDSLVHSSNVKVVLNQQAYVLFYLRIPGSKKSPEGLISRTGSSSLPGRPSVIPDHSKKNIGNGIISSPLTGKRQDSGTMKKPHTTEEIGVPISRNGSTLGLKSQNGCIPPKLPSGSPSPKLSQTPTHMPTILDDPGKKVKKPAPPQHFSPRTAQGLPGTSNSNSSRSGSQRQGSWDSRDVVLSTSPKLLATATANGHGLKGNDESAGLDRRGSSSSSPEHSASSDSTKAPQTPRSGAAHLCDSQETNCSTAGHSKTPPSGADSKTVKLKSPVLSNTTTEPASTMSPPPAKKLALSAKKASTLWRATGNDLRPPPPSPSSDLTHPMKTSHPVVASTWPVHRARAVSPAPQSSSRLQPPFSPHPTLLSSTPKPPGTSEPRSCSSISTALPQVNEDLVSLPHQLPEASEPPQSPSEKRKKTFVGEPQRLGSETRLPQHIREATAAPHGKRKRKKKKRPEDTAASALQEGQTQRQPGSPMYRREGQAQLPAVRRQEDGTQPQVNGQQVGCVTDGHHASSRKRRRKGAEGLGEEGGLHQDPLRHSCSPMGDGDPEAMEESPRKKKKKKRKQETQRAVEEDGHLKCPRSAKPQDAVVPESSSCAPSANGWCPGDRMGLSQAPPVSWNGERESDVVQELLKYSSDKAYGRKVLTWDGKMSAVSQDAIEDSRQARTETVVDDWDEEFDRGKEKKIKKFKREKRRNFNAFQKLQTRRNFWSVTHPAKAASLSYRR
Outline: as §1

USP38 = biological target: T2, USP38 (UniProt Q8NB14)
T2 sequence (whole entry): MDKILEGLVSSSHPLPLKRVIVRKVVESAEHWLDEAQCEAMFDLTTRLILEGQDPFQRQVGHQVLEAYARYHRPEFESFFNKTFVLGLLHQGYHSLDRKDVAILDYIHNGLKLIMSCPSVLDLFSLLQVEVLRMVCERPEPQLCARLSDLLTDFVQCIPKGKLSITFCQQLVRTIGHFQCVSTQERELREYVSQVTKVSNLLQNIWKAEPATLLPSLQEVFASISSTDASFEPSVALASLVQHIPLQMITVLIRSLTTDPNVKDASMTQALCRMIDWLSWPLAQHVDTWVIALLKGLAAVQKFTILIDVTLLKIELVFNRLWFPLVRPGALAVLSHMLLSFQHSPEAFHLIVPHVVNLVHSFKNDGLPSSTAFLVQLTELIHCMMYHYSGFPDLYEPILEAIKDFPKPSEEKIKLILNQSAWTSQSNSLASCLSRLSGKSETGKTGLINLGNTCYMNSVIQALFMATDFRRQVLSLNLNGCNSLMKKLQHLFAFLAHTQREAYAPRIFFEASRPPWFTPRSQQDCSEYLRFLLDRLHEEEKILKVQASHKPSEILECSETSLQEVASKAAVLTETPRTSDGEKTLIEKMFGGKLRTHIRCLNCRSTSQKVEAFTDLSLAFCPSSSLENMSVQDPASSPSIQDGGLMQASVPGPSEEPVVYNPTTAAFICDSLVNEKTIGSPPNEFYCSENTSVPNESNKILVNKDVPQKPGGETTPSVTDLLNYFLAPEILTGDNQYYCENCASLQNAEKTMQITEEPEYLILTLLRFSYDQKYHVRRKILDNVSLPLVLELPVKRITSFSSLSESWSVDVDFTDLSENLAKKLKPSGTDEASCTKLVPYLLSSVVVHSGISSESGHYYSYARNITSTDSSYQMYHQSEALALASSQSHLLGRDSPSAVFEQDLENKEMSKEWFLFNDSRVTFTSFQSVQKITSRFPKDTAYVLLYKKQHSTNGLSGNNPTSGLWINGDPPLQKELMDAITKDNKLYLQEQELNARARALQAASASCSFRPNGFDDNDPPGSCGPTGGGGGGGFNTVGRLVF
Outline: as §1

USP39 = biological target: T3, USP39 (UniProt Q53GS9)
T3 sequence (whole entry): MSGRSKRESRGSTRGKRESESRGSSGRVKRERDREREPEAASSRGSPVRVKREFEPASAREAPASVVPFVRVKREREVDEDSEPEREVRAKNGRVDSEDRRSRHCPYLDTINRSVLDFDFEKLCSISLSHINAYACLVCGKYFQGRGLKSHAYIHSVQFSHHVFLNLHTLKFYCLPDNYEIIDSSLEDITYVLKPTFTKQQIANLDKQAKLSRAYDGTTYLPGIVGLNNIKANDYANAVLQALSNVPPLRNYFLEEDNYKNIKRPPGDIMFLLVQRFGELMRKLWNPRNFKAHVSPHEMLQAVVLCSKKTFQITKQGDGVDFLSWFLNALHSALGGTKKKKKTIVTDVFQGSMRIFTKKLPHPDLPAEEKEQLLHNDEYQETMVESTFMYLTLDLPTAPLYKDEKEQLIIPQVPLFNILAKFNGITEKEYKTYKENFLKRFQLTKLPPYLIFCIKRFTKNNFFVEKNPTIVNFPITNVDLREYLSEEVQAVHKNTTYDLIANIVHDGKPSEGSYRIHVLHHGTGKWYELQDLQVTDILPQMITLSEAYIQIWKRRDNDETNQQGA
Outline: as §1

USP4 = biological target: T4, USP4 (UniProt Q13107)
T4 sequence (whole entry): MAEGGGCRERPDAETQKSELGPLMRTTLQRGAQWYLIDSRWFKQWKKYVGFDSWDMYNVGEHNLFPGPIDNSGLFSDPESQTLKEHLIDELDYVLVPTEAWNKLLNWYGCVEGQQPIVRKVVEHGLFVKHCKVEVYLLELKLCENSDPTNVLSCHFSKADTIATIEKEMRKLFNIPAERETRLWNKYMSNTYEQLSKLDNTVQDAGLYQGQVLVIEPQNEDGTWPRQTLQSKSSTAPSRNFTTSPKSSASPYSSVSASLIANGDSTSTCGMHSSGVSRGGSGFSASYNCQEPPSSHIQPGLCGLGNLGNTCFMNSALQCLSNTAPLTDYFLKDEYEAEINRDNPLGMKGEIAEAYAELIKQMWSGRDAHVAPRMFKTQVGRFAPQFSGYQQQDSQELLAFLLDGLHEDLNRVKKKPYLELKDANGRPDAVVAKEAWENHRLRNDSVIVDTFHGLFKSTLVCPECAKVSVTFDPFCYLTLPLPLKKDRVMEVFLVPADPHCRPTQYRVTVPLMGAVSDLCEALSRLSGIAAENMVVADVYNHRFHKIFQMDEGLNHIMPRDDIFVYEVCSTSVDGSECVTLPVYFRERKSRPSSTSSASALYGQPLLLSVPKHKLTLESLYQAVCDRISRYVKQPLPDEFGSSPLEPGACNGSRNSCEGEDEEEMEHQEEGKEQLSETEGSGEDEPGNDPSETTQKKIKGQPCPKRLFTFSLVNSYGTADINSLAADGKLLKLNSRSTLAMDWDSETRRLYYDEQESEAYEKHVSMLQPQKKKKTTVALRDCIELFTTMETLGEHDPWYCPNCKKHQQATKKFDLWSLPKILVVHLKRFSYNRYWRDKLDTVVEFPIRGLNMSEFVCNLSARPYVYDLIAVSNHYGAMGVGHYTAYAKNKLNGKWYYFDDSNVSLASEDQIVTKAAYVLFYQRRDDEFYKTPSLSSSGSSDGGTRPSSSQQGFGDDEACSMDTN
Outline: as §1

Measured: log2 ratio of Biotin-Ahx-Ub-VS probe labelling

C/C(=C\CNC(=O)CCl)c1cnn(C)c1.Cl
inactive: USP34 -0.267 | USP36 -0.266 | USP38 -0.227 | USP39 0.0033 | USP4 -0.395
